Results on 64 molecules are retold here after PubChem BioAssay AID651711 (Broad Institute, 2012).

What is called inhibition is the drop in the measured response relative to a control, in per cent.

Values joined by “and” are separate entries in the source; they are usually repeats but may differ in a detail not shown here. Equal values may be shown once. Out of some 350,000 compounds screened, about 180 (0.051%) were called active.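 How the source made its calls: active means mean replicate inhibition above about 25%, with every replicate also reaching it (limit read from the data, passing the limit was not always enough); inconclusive means only one of those two criteria met; inactive means neither criterion met.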 This excerpt belongs to a sample that is enriched for actives.

The target in this test is Protein disulfide-isomerase A6 (Homo sapiens) (UniProt Q15084). The test is described as follows: ERp5 (PDIA6) reductase activity blockers – biochemical, turbidity, absorbance 650 nm, single point, primary screen (AID 651711). As to conditions: ERp5 insulin aggregation, 90 min, at 9.99 µM, hits give high values.
Protein disulfide-isomerase A6 (Homo sapiens), sequence (Q15084 whole entry, looked up): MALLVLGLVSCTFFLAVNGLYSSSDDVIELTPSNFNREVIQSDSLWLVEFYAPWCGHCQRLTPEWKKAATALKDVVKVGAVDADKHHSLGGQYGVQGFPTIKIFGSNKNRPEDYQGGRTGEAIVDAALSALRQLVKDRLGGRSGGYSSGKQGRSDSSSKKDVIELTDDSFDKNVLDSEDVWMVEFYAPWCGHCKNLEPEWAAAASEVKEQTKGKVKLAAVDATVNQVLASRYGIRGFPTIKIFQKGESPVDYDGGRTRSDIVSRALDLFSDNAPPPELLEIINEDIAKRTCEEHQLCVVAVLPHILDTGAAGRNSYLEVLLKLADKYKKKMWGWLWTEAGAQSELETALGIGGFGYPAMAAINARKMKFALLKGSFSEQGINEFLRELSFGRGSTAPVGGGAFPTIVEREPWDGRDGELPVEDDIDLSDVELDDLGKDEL
In the case of `C[C@H]1CN([C@@H](C)CO)C(=O)c2cccc(NC(=O)c3cnccn3)c2O[C@H]1CN(C)C(=O)Nc1ccccc1`, the inhibition was 2.81% (inactive).

`O=C(c1cccc(F)c1)N1CC[C@@H]2[C@@H](CO)Nc3ccc(C#Cc4cccc(F)c4)cc3[C@@H]21`: the inhibition is -3.07% (inactive).

For `COc1ccc(S(=O)(=O)N(C)C[C@H]2Oc3ccc(NC(=O)C4CC4)cc3CC(=O)N([C@@H](C)CO)C[C@@H]2C)cc1`, the inhibition is 2.88% (inactive).

As to `CCCC#Cc1cnc2c(c1)C(=O)N([C@H](C)CO)C[C@@H](C)[C@@H](CN(C)C(=O)C1CCOCC1)O2`, the inhibition was 2.67% (inactive).

For the molecule `COCC(=O)Nc1ccc2c(c1)C(=O)N(C)[C@@H]1CC[C@@H](CC(=O)NCCCN(C)C)O[C@@H]1CO2`, the inhibition was -2.7% (inactive).

With `CC(=O)c1c(C)[nH]c(C(=O)COC(=O)c2cccs2)c1C`, the inhibition was 14.1% (inactive).

In the case of `O=C(NCC1CC1)[C@@H]1[C@@H](CO)[C@@H]2Cn3c(ccc(-c4ccncc4)c3=O)[C@@H]2N1Cc1cocn1`, the inhibition is 6.61% (inactive).

With `CO[C@@H]1CN(C)C(=O)c2cc(NC(=O)c3ccccc3F)ccc2OC[C@@H](C)N(CC2CC2)C[C@H]1C`, the inhibition is -2.62% (inactive).

Turning to `O=C(CN1CCOCC1)N[C@@H]1CC[C@@H](CCNC(=O)C2CCCCC2)O[C@@H]1CO`, the inhibition was 0.632% (inactive).

For the molecule `O=C(N[C@@H]1CC[C@H](CCn2cc(-c3ccccc3)nn2)O[C@H]1CO)c1cnccn1`, the inhibition was 19.2% (inactive).

For the molecule `C[C@H](CO)N1C[C@H](C)[C@H](CN(C)C(=O)CCC(F)(F)F)OCCCC[C@H](C)Oc2ccc(NS(=O)(=O)c3ccc(F)cc3)cc2C1=O`, the inhibition was 6.41% (inactive).

Turning to `Cn1cnc(S(=O)(=O)N2C[C@@H](O)COC[C@H]3O[C@@H](CC(=O)NCc4ccc(F)cc4)CC[C@@H]32)c1`, the inhibition was -0.766% (inactive).

As for `CN(C)C(=O)C[C@@H]1C=C[C@H](NC(=O)Nc2cccc(F)c2)[C@H](CO)O1`, the inhibition is 0.18% (inactive).

With `CCCNC(=O)N1[C@@H]2CNC[C@H]1C2c1ccc(-c2cccc(C)c2)cc1` (some centres undefined), the inhibition is 2.37% (inactive) and -1.56% (inactive).

Take `C[C@@H]1CN([C@H](C)CO)C(=O)c2cc(C#CCC3CCCC3)cnc2O[C@H]1CN(C)C(=O)c1cnccn1`: the inhibition was -0.111% (inactive).

For the molecule `COC(=O)CNC(=O)c1ccccc1[N+](=O)[O-]`, the inhibition was -6.79% (inactive).

As to `CCC(=O)N1C[C@@H](O)COC[C@H]2O[C@H](CC(=O)NCC3CCCCC3)CC[C@@H]21`, the inhibition was -3.78% (inactive).

On to `CCNC(=O)C[C@@H]1CC[C@@H]2[C@@H](COc3ccc(NC(C)=O)cc3C(=O)N2C)O1`, for which the inhibition is -7.17% (inactive).

On to `C[C@H](CO)N1C[C@H](C)[C@H](CN(C)C)Oc2cc(C#Cc3ccccc3F)ccc2S1(=O)=O`, for which the inhibition is 11.3% (inactive).

Turning to `CO[C@@H]1CC[C@@H]2CCOc3c(C#N)cccc3C(=O)N(C)C[C@@H](OC)[C@@H](C)C(=O)N(C)C[C@H]1O2`, the inhibition was 0.649% (inactive).

For `C[C@@H]1CN([C@@H](C)CO)C(=O)c2cc(NC(=O)CCCN(C)C)ccc2O[C@@H](C)CCCCO[C@@H]1CN(C)S(=O)(=O)c1ccc(Cl)cc1`, the inhibition is 0.282% (inactive).

Regarding `C[C@H](NC(=O)[C@H]1N[C@H]2c3ccc(-c4ccc(C(=O)N(C)C)cc4)c(=O)n3C[C@H]2[C@@H]1CO)c1ccccc1`, the inhibition was -1.53% (inactive).

With `N#C[C@@H]1[C@H](c2ccccc2-c2ccccc2F)[C@@H](CO)N1C(=O)c1ccccn1`, the inhibition was -2.07% (inactive).

In the case of `CO[C@@H]1CN(C)C(=O)c2cc(NC(=O)c3ccccc3F)ccc2OC[C@H](C)N(C(C)=O)C[C@@H]1C`, the inhibition is 3.35% (inactive).

`Cc1ccc(S(=O)(=O)N(C)C[C@@H]2Oc3ccc(NC(=O)c4ccncc4)cc3CC(=O)N([C@H](C)CO)C[C@H]2C)cc1`: the inhibition was -4.73% (inactive).

Turning to `COc1ccc(S(=O)(=O)Nc2ccc3c(c2)C(=O)N([C@@H](C)CO)C[C@H](C)[C@H](CN(C)Cc2ccc(C(=O)O)cc2)OCCCC[C@@H](C)O3)cc1`, the inhibition was -3.93% (inactive).

In the case of `O=C(N[C@@H]1CC[C@@H](CCn2cc(-c3ccccn3)nn2)O[C@@H]1CO)c1ccccc1`, the inhibition was -2.15% (inactive).

For `C[C@@H]1CN([C@H](C)CO)C(=O)c2cc(-c3ccc(F)cc3)cnc2O[C@@H]1CN(C)C(=O)C1CCC1`, the inhibition is 1.7% (inactive).

In the case of `CC(=O)N1[C@H](CO)[C@H](c2ccccc2)[C@H]1CN(C(=O)c1ccccc1F)C(C)C`, the inhibition is -2.13% (inactive).

For the molecule `O=C(CC1CC1)N1[C@@H](CO)[C@@H](c2ccccc2)C12CN(S(=O)(=O)c1ccccc1)C2`, the inhibition was 7.09% (inactive).

Regarding `C[C@H](CO)N1C[C@H](C)[C@H](CN(C)Cc2ccc(C(=O)O)cc2)OCc2cn(nn2)CCCC1=O`, the inhibition is -4.21% (inactive).

Take `COCCNC(=O)c1ccccc1NS(=O)(=O)c1ccc(C)c([N+](=O)[O-])c1`: the inhibition was 32.3% (active).

Take `CCCNC(=O)C[C@H]1C[C@H]2c3cc(NC(=O)COC)ccc3O[C@H]2[C@H](CO)O1`: the inhibition is 2.76% (inactive).

In the case of `CN1C(=O)c2cc(NC(=O)c3cnccn3)ccc2OC[C@H]2O[C@@H](CC(=O)NCC3CCCCC3)CC[C@@H]21`, the inhibition was -4.79% (inactive).

With `CCC(=O)Nc1ccc2c(c1)OC[C@@H](C)N(Cc1cncnc1)C[C@H](C)[C@@H](OC)CN(C)C2=O`, the inhibition is 1.32% (inactive).

For the molecule `CC(C)NC(=O)Nc1ccc2c(c1)C(=O)N([C@H](C)CO)C[C@@H](C)[C@@H](CN(C)Cc1ccncc1)O2`, the inhibition was -5.48% (inactive).

As for `CCCN1C[C@H](C)[C@@H](OC)CN(C)C(=O)c2ccc(NC(=O)C3CCOCC3)cc2OC[C@@H]1C`, the inhibition is 0.943% (inactive).

In the case of `CNC[C@H]1Oc2ccc(NS(=O)(=O)c3cn(C)cn3)cc2C(=O)N([C@@H](C)CO)C[C@@H]1C`, the inhibition is -3.85% (inactive).

As to `CO[C@@H]1CN(C)C(=O)c2cc(NC(=O)Nc3cccc(F)c3)ccc2OC[C@H](C)N(C)C[C@@H]1C`, the inhibition is 2.15% (inactive).

For `CC(C)NC(=O)N1[C@H](CNC(=O)CN(C)C)[C@@H](c2ccccc2)[C@@H]1CO`, the inhibition is 6.83% (inactive).

Take `COc1ccc2c3c(n(C)c2c1)[C@H](CO)N(Cc1ccc(F)cc1)CC31CCN(C)CC1`: the inhibition is -1.69% (inactive).

On to `COc1ccc(C#Cc2ccc([C@@H]3[C@@H](CO)N4C(=O)CN(C(=O)c5ccc(F)cc5)C[C@@H]34)cc2)cc1`, for which the inhibition is 6.45% (inactive).

As to `C[C@H]1CN([C@@H](C)CO)C(=O)Cc2cc(NS(=O)(=O)c3cccs3)ccc2O[C@@H]1CN(C)Cc1ccc(Oc2ccccc2)cc1`, the inhibition is 0.293% (inactive).

On to `Cc1ccc(S(=O)(=O)N(C)C[C@@H]2OCc3ccccc3-c3c(n(C)c4ccccc34)C(=O)N([C@@H](C)CO)C[C@@H]2C)cc1`, for which the inhibition was 3.4% (inactive).

As for `COc1ccc(CN2C[C@@H](C)[C@H](OC)CN(C)C(=O)c3cc(NC(C)=O)ccc3OC[C@@H]2C)cc1`, the inhibition was 4.2% (inactive).

`Cc1nc(NC(=O)C(C)(C)C)sc1[N+](=O)[O-]`: the inhibition was 0.0535% (inactive).

Regarding `CCOC(=O)c1c(C)[nH]c(C(=O)OCC(=O)c2ccc(OC)cc2OC)c1C`, the inhibition is -4.48% (inactive).

As to `COc1ccc(S(=O)(=O)Nc2ccc3c(c2)CC(=O)N([C@H](C)CO)C[C@H](C)[C@H](CN(C)C(=O)Nc2ccccc2)O3)cc1`, the inhibition was 64.1% (active).

Turning to `CCN1C(=O)N[C@@H]2C[C@H](C(=O)N3CCCC3)[C@H](C)[C@H](c3ccccc3)C[C@@H]21`, the inhibition is 0.542% (inactive).

As for `C[C@@H]1CN([C@@H](C)CO)C(=O)Cc2cc(NC(=O)C3CCCCC3)ccc2O[C@@H]1CN(C)Cc1ccc(C(=O)Nc2ccccc2N)cc1`, the inhibition was -3.91% (inactive).

Consider `C[C@H]1CN([C@@H](C)CO)C(=O)Cc2cc(NC(=O)Nc3ccc(C(F)(F)F)cc3)ccc2O[C@@H]1CN(C)S(=O)(=O)c1ccc(Cl)cc1`, for which the inhibition is 0.316% (inactive).

Regarding `Cc1ccc(S(=O)(=O)NCC[C@@H]2CC[C@H](NC(=O)CC3CC3)[C@H](CO)O2)cc1`, the inhibition was -0.231% (inactive).

Turning to `COc1ccccc1C#Cc1cnc2c(c1)C(=O)N([C@H](C)CO)C[C@H](C)[C@H](CN(C)S(=O)(=O)c1cn(C)cn1)O2`, the inhibition was -2.62% (inactive).

On to `C[C@@H]1CCCCO[C@H](CN(C)Cc2ccc(Cl)c(Cl)c2)[C@@H](C)CN([C@H](C)CO)C(=O)c2cc(NS(=O)(=O)c3cn(C)cn3)ccc2O1`, for which the inhibition is 1.36% (inactive).

For `C[C@@H]1CN([C@H](C)CO)C(=O)Cc2cc(NC(=O)Nc3ccccc3)ccc2O[C@@H]1CN(C)Cc1ccc(C(F)(F)F)cc1`, the inhibition is 1.88% (inactive).

For `CO[C@H](CN(C)C(=O)c1ccc2c(c1)OCO2)[C@H](C)CN([C@@H](C)CO)S(=O)(=O)c1ccc(Cl)cc1`, the inhibition is 3% (inactive).

As for `CO[C@@H]1CN(C)C(=O)c2cc(NS(=O)(=O)c3cccc(F)c3)ccc2OC[C@@H](C)NC[C@@H]1C`, the inhibition was 3.66% (inactive).

As to `COc1ccc(S(=O)(=O)N(C)C[C@H]2Oc3ccc(N(C)C)cc3C(=O)N([C@@H](C)CO)C[C@@H]2C)cc1`, the inhibition is -9.71% (inactive).

Take `CN(C)CC(=O)N1[C@@H](CO)[C@H](c2ccccc2)C12CN(C(=O)c1cccc(F)c1)C2`: the inhibition is 2.27% (inactive).

Take `CC(=O)Nc1ccc2c(c1)C(=O)N(C)[C@H]1CC[C@@H](CC(=O)NCC3CC3)O[C@H]1CO2`: the inhibition was 39.3% (active).

Turning to `CN(C)C(=O)[C@@H]1[C@@H](CO)[C@@H]2Cn3c(ccc(-c4ccncc4)c3=O)[C@H]1N2C(=O)NC1CCCC1`, the inhibition is -2.64% (inactive).

For the molecule `C/C=C/c1ccccc1[C@H]1[C@@H](C#N)N(C(C)=O)[C@@H]1CO`, the inhibition is 0.399% (inactive).

For the molecule `Cc1noc(C)c1S(=O)(=O)N(C)C[C@H]1Oc2ccc(NC(=O)Nc3cccc4ccccc34)cc2CC(=O)N([C@@H](C)CO)C[C@H]1C`, the inhibition is -5.17% (inactive).

As for `C[C@@H](NC(=O)C[C@@H]1C=C[C@@H](NC(=O)CN2CCOCC2)[C@H](CO)O1)c1ccccc1`, the inhibition was 10.6% (inactive).
